# The panel holds about 79,000 compounds, 15% with a hit somewhere; the sample as a whole holds those more often. A number with no mark means an inactive call. Active and inactive are the calls of the source. Cut-off read from the data, not from the text of the source: active = growth inhibition above about 70%; inactive = the rest.
# How the values were obtained:
# [1] = NCI Yeast Anticancer Drug Screen. Data for the rad52 strain (AID 147);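 note: 0% = growth of vehicle-treated control cultures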; settings: S. cerevisiae rad52 mutant growth inhibition, hits give high values
# In short: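 The repair-mutant yeast strain was incubated with compounds, then growth was read and inhibition derived relative to vehicle.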
# [2] = NCI Yeast Anticancer Drug Screen. Data for the wt1 strain (AID 149);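 note: 0% = growth of vehicle-treated wt1 cultures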; settings: S. cerevisiae wt1 strain (SPY 50644) growth inhibition, hits give high values
# In short: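 The wt1 strain was treated with compounds, and growth was compared with vehicle-treated cultures to give inhibition.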
# [3] = NCI Yeast Anticancer Drug Screen. Data for the rad50EPP+ strain (AID 151);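 note: 0% = growth of vehicle-treated control cultures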; settings: S. cerevisiae rad50 mutant strain, hits give high values
# In short: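 Vehicle-normalised growth inhibition; rad50EPP+ yeast strain, altered in DNA damage repair, compound-treated.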
# [4] = NCI Yeast Anticancer Drug Screen. Data for the mgt1 strain (AID 153); settings: S. cerevisiae mgt1 mutant growth inhibition, hits give high values
# In short: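 Vehicle-normalized growth inhibition is determined in mgt1 yeast, a strain selected for a defined alteration in DNA repair or cell cycle control.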
# [5] = NCI Yeast Anticancer Drug Screen. Data for the rad50 strain (AID 155);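 note: 0% = growth of vehicle-only cultures of the same strain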; settings: S. cerevisiae rad50 strain growth inhibition, hits give high values
# In short: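 Cells are treated with compound, grown, and their growth is then scored against vehicle-only cultures of the same repair-deficient yeast strain.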
# [6] = NCI Yeast Anticancer Drug Screen. Data for the mec2-1 strain (AID 157); settings: S. cerevisiae mec2-1 strain, hits give high values
# In short: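 Mutant yeast (mec2-1) grown with compound; growth inhibition relative to vehicle control reported.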
# [7] = NCI Yeast Anticancer Drug Screen. Data for the rad14 strain (AID 159);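 note: 0% = growth of vehicle-treated control cultures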; settings: S. cerevisiae rad14 strain growth inhibition, hits give high values
# In short: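 Readout: yeast growth inhibition, referenced to vehicle-only cultures. Strain bears a defined alteration in DNA damage repair.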
# [8] = NCI Yeast Anticancer Drug Screen. Data for the sgs1 mgt1 strain (AID 161);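 note: 0% = growth of cultures given vehicle only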; settings: S. cerevisiae sgs1 mgt1 strain, hits give high values
# In short: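 This yeast growth screen uses a strain with defined DNA-repair lesions; compound-treated growth is compared with vehicle-treated growth.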
# [9] = NCI Yeast Anticancer Drug Screen. Data for the CLN2oe strain (AID 163);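 note: 0% = growth of vehicle-only control cultures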; settings: S. cerevisiae CLN2oe strain, hits give high values
# In short: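 Compounds are applied to yeast harbouring a defined cell-cycle control change; reduced growth compared with vehicle-treated controls gives the value.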
# [10] = NCI Yeast Anticancer Drug Screen. Data for the cln2 rad14 strain (AID 165);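 note: 0% = growth equal to vehicle treated cultures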; settings: S. cerevisiae cln2 rad14 strain, hits give high values
# In short: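 Readout is yeast growth inhibition versus vehicle-treated controls, using a strain with cln2 and rad14 alterations exposed to compound.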
# [11] = NCI Yeast Anticancer Drug Screen. Data for the bub3 strain (AID 167); settings: S. cerevisiae bub3 mutant strain, hits give high values
# In short: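 Part of a panel of yeast mutants defective in DNA damage repair or cell cycle regulation. Each strain is grown with compound, and inhibition is calculated relative to solvent-treated cultures.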
# [12] = NCI Yeast Anticancer Drug Screen. Data for the wt2 strain (AID 169);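 note: 0% = growth of vehicle-treated yeast cultures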; settings: S. cerevisiae wt2 strain growth inhibition, hits give high values
# In short: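 Against vehicle-treated controls, the growth of yeast exposed to each compound was compared, and the inhibition was recorded.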
# [13] = NCI Yeast Anticancer Drug Screen. Data for the mlh1 strain (AID 171);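 note: 0% = growth of vehicle-treated control cultures of the same strain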; settings: S. cerevisiae mlh1 strain growth inhibition, hits give high values
# In short: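 Measured: yeast growth. Reference: vehicle-treated controls. Organism: strain with a defined alteration affecting DNA damage repair or cell cycle control, treated with compound.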
# [14] = NCI Yeast Anticancer Drug Screen. Data for the sgs1 strain (AID 173);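 note: 0% = growth of vehicle-only control cultures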; settings: S. cerevisiae sgs1 mutant, hits give high values
# In short: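 Each compound was added to cultures of the altered yeast strain. Growth was recorded, and inhibition was derived by comparison with vehicle controls.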
# [15] = NCI Yeast Anticancer Drug Screen. Data for the mlh1 rad18 strain (AID 175); settings: S. cerevisiae mlh1 rad18 strain growth inhibition, hits give high values
# In short: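 Genetically defined yeast (DNA repair-deficient) exposed to compounds; growth inhibition determined relative to vehicle.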
# [16] = NCI Yeast Anticancer Drug Screen. Data for the rad18 strain (AID 177); settings: S. cerevisiae rad18 mutant growth inhibition, hits give high values
# In short: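 Vehicle-treated cultures served as the baseline for scoring compound-induced growth inhibition in DNA-repair-mutant yeast.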
# [17] = at 5.0 µM (retest, dose inferred, filed as 0.5)
# [18] = at 50.0 µM (retest, dose inferred, filed as 5.0)
structure (smiles),measurement,setting,value
NC1=NCC(c2ccc(Cl)cc2)O1 (stereo not drawn),growth inhibition,[1]; at 1.2 µM,-4%
same,growth inhibition,[1]; at 3.7 µM,-2%
same,growth inhibition,[1]; at 11.0 µM,-5%
same,growth inhibition,[1]; at 33.0 µM,-8%
same,growth inhibition,[1]; at 100.0 µM,47%
same,growth inhibition,[2]; at 1.2 µM,-5%
same,growth inhibition,[2]; at 3.7 µM,-4%
same,growth inhibition,[2]; at 11.0 µM,-7%
same,growth inhibition,[2]; at 33.0 µM,-5%
same,growth inhibition,[2]; at 100.0 µM,3%
same,growth inhibition,[3]; at 1.2 µM,-2%
same,growth inhibition,[3]; at 3.7 µM,0%
same,growth inhibition,[3]; at 11.0 µM,0%
same,growth inhibition,[3]; at 33.0 µM,4%
same,growth inhibition,[3]; at 100.0 µM,4%
same,growth inhibition,[4]; at 1.2 µM,-3%
same,growth inhibition,[4]; at 3.7 µM,-4%
same,growth inhibition,[4]; at 11.0 µM,-2%
same,growth inhibition,[4]; at 33.0 µM,5%
same,growth inhibition,[4]; at 100.0 µM,50%
same,growth inhibition,[5]; at 1.2 µM,-1%
same,growth inhibition,[5]; at 3.7 µM,-4%
same,growth inhibition,[5]; [17],-151%
same,growth inhibition,[5]; at 11.0 µM,7%
same,growth inhibition,[5]; at 33.0 µM,11%
same,growth inhibition,[5]; [18],17%
same,growth inhibition,[5]; at 50.0 µM,57.8%
same,growth inhibition,[5]; at 100.0 µM,49%
same,growth inhibition,[6]; at 1.2 µM,1%
same,growth inhibition,[6]; at 3.7 µM,-1%
same,growth inhibition,[6]; [17],-51%
same,growth inhibition,[6]; at 11.0 µM,3%
same,growth inhibition,[6]; at 33.0 µM,1%
same,growth inhibition,[6]; [18],10%
same,growth inhibition,[6]; at 50.0 µM,13.3%
same,growth inhibition,[6]; at 100.0 µM,44%
same,growth inhibition,[7]; at 1.2 µM,-2%
same,growth inhibition,[7]; at 3.7 µM,-3%
same,growth inhibition,[7]; at 11.0 µM,-1%
same,growth inhibition,[7]; at 33.0 µM,2%
same,growth inhibition,[7]; at 100.0 µM,52%
same,growth inhibition,[8]; [17],-62%
same,growth inhibition,[8]; [18],17%
same,growth inhibition,[8]; at 50.0 µM,50.2%
same,growth inhibition,[9]; at 1.2 µM,-2%
same,growth inhibition,[9]; at 3.7 µM,-2%
same,growth inhibition,[9]; at 11.0 µM,3%
same,growth inhibition,[9]; at 33.0 µM,1%
same,growth inhibition,[9]; at 100.0 µM,50%
same,growth inhibition,[10]; [17],-64%
same,growth inhibition,[10]; [18],7%
same,growth inhibition,[10]; at 50.0 µM,31.1%
same,growth inhibition,[11]; at 1.2 µM,-11%
same,growth inhibition,[11]; at 3.7 µM,-9%
same,growth inhibition,[11]; [17],-76%
same,growth inhibition,[11]; at 11.0 µM,-4%
same,growth inhibition,[11]; at 33.0 µM,-6%
same,growth inhibition,[11]; [18],27%
same,growth inhibition,[11]; at 50.0 µM,39.4%
same,growth inhibition,[11]; at 100.0 µM,49%
same,growth inhibition,[12]; at 1.2 µM,-1%
same,growth inhibition,[12]; at 3.7 µM,0%
same,growth inhibition,[12]; at 11.0 µM,0%
same,growth inhibition,[12]; at 33.0 µM,-1%
same,growth inhibition,[12]; at 100.0 µM,47%
same,growth inhibition,[13]; at 1.2 µM,7%
same,growth inhibition,[13]; at 3.7 µM,-5%
same,growth inhibition,[13]; at 11.0 µM,-5%
same,growth inhibition,[13]; at 33.0 µM,-4%
same,growth inhibition,[13]; at 100.0 µM,47%
same,growth inhibition,[14]; at 1.2 µM,0%
same,growth inhibition,[14]; at 3.7 µM,-1%
same,growth inhibition,[14]; at 11.0 µM,-2%
same,growth inhibition,[14]; at 33.0 µM,-2%
same,growth inhibition,[14]; at 100.0 µM,48%
same,growth inhibition,[15]; [17],-135%
same,growth inhibition,[15]; [18],81% (active)
same,growth inhibition,[15]; at 50.0 µM,50.4%
same,growth inhibition,[16]; at 1.2 µM,-4%
same,growth inhibition,[16]; at 3.7 µM,-3%
same,growth inhibition,[16]; at 11.0 µM,-3%
same,growth inhibition,[16]; at 33.0 µM,-3%
same,growth inhibition,[16]; at 100.0 µM,48%
